# Assay results published in PubChem BioAssay.
# Measured potencies and affinities stand elsewhere. Records with an inconclusive call do not appear. Activity calls are given as the source filed them.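 How the source made its calls, unless noted: active means signal drop whose fitted half-maximal concentration is at most twice the top valid dose, in every test run; inconclusive means mixed calls across runs, poor fit, or flat 30 to 70% inhibition; inactive means wrong direction, flat within 30%, or potency beyond limit.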
# Assay: cytotoxicity in PAX8-dependent RMG-1 cells, dose response, cell-based, cherry-pick (AID 687029);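 further: cells exposed to compound for 96 hours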
# Conditions: RMG-1 viability, CellTiterGlo ATP luminescence, 96 h; series mostly up to 35 µM
row,SMILES,outcome
1,COc1ccc(NC(=O)N2CCCCN3[C@@H](CO)[C@@H](c4ccc(C#Cc5ccccc5)cc4)[C@@H]3C2)cc1,inactive
2,O=C1C(=O)c2cccnc2-c2ncccc21,inactive
3,CN=c1scc(-c2ccccc2F)n1/N=C/c1ccc[nH]1,inactive
4,CCS(=O)(=O)c1ncc(Cl)c(C(=O)Nc2ccc(C)cc2)n1,inactive
5,CCN(CC)S(=O)(=O)c1cc([N+](=O)[O-])ccc1NNC(=O)Nc1ccc(Cl)c(Cl)c1,inactive
6,CC(=O)n1cc(N(C(=O)CCl)c2ccccc2)c2ccccc21,inactive
7,CCS(=O)(=O)c1ccc(N=Nc2ccc(O)c3ncccc23)c(OC)c1,inactive
8,CN(C)CCNC(=O)c1cc2c(s1)-c1ccc(Cl)cc1SC2,inactive
9,CCOc1ccccc1NC(=O)c1nc(S(=O)(=O)Cc2cccc(C)c2)ncc1Cl,inactive
10,O=C(O)c1ccc(N/N=C/c2ccc3c(c2)OCO3)cc1,inactive
11,CCCCCCN(C(=O)CCl)c1ccccc1,inactive
12,CCN1CCN(Cc2ccc(NC(=O)c3ccc(C)c(NC(=O)c4c[nH]c5cc(C(F)(F)F)ccc5c4=O)c3)cc2C(F)(F)F)CC1,inactive
13,COc1ccc(OCc2cccc(C(=O)Nn3cc([N+](=O)[O-])cn3)c2)cc1,inactive
14,CCS(=O)(=O)c1ncc(Cl)c(C(=O)Nc2ccc(S(=O)(=O)N3CCC(C)CC3)cc2)n1,inactive
15,Clc1ccc(Cn2ncc3c(N4CCN(c5ccccc5)CC4)ncnc32)cc1,inactive
16,O=C(CCl)N(c1ccccc1)C1CCCCC1,inactive
17,C(=NNc1ccc2ccccc2n1)c1ccccn1,inactive
18,COC(=O)C1C=CC(OC2OC(COC(C)=O)C(OC(C)=O)C(OC(C)=O)C2OC(C)=O)n2c(=O)n(-c3ccccc3)c(=O)n21 (stereo not given),inactive
19,Cc1onc(C(=O)N2CCN(C(c3ccccc3)c3ccccc3)CC2)c1[N+](=O)[O-],inactive
20,Nc1nc(=S)c2ncn([C@@H]3O[C@H](CO)[C@@H](O)[C@H]3O)c2[nH]1,inactive
21,Cc1nn(-c2ccccc2)c(Cl)c1CN(C(=O)CCl)c1cccc2ccccc12,inactive
22,COc1ccc(OCc2cccc(C(=O)Nc3cc(C)on3)c2)cc1,inactive

# Assay: cytotoxicity in IOSE-T80 ovarian epithelial cells, dose response, selectivity assay for PAX8 inhibitor project, cell-based, cherry-pick (AID 687032;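 active means fitted half-maximal concentration for viability loss no higher than twice the top valid dose, in every repeat run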;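 further: cells exposed to compound for 96 h before reading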)
# Conditions: CellTiterGlo ATP luminescence, 96 h; series mostly up to 35 µM
row,SMILES,outcome
1,CCS(=O)(=O)c1ncc(Cl)c(C(=O)Nc2ccc(C)cc2)n1,inactive
2,CCN(CC)S(=O)(=O)c1cc([N+](=O)[O-])ccc1NNC(=O)Nc1ccc(Cl)c(Cl)c1,inactive
3,CC(=O)n1cc(N(C(=O)CCl)c2ccccc2)c2ccccc21,inactive
